Most compounds without a hit are left out; they make up all but 4.6% or so of the library.
D1 PAM: human D1 dopamine receptor positive modulation | HEK293 TREx D1 cells, calcium flux, dopamine EC20 potentiation | potentiation, % at 10 µM | 0.036% of 360,000 active; in the data active means potentiation above about 30%
Target sequence (P21728 whole entry, looked up): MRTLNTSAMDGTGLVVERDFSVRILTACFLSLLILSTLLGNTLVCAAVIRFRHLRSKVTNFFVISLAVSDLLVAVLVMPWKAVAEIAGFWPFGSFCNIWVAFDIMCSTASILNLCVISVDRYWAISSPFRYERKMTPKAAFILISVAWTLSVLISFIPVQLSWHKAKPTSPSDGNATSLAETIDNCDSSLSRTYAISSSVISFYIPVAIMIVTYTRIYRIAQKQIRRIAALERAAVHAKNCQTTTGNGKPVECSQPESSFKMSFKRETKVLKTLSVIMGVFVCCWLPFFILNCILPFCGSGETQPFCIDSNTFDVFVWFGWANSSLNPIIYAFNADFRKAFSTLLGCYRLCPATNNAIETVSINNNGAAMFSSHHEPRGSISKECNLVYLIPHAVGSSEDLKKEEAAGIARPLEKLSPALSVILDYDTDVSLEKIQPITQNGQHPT
D1 agonist: activates the human D1 dopamine receptor. HEK293 T-REx D1 cells, calcium flux, agonist mode. activation, % at 2 µM. 1% of 360,000 active
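Inducible HEK293 T-REx D1 cells, force-coupled to calcium signalling, were plated at 4000 cells/well with tetracycline and held overnight at 30 C. After no-wash calcium dye loading, compound-evoked calcium rise over 180 s flagged agonists.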
D1 antag: antagonists of human D1 dopamine receptor; 3.2% of 360,000 active; HEK293 TREx D1 cells, calcium flux, dopamine EC80; stronger effect = lower value; AID 504652; activity change, negative = inhibition, % at 10 µM; in the data active means activity change below about -30%
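Inducible Hek293 Trex D1 cells (tetracycline, overnight, 30 C). Calcium dye 30–90 min RT. Antagonist mode: EC80 dopamine added after 180 s compound read.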
TRHR PAM: allosterically enhances the human TRH receptor | P34981 | TRHR cells, fluo-8 calcium fluorescence, EC20 TRH enhancement | enhancement, % at 2 µM | 0.66% of 360,000 active; in the data active means enhancement above about 30%
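Enhancer read-out: after compound pinning and an initial kinetic agonist-mode read, an EC20 of TRH (10 nM final) was injected and fluo-8 calcium signal (Ex 480/Em 530) followed at 1 s/cycle for 100 cycles in TRHR-expressing cells.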
TRHR ag: agonists of human TRH receptor; 0.18% of 360,000 active; P34981; AID 493084; TRHR cells, calcium flux fluo-8, FDSS agonist mode; activation, % at 2 µM
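Steps: seed TRHR cells overnight; add fluo-8 no-wash Ca dye, RT 30 min–1.5 h; record 10 s baseline; pin-transfer compounds; monitor fluorescence 1 cycle/s for the agonist window. Calcium increases flag candidate agonists.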
Of the large screens only hits and unclear results are named; the others gave an inactive call. Unless noted, no stated cut-off is given here; in the data, active means activation above about 30%; inactive means the rest.

Cc1ccc(C)c(N2CCN(C(=O)CN3C(=O)c4ccccc4C3=O)CC2)c1	D1 antag -34.6
NCCCCCc1cn([C@@H](CCC(=O)O)C(=O)NCCCCCCCCCCC(=O)N2CCNCC2)nn1	none
CC(=O)Nc1cccc(NC(=O)c2ccc(COc3ccccc3)cc2)c1	D1 agonist 36 (no result: D1 PAM)
CC(NCC(O)COC1CCC(C(C)(C)C)CC1)c1ccccc1 (stereo unspecified)	D1 agonist 112
O=C(NNC(=O)C1CC1c1ccccc1)c1ccccc1F (stereo unspecified)	none
N#CC(C(=O)OCc1ccccc1)c1nc2ccccc2nc1N1CCOCC1 (stereo unspecified)	D1 agonist 33.5
O=C(CCCN1C(=O)/C(=C\c2cccs2)SC1=S)Nc1ccc(O)cc1	D1 antag -33.2
CCCCNC(=O)C1CCC(Cn2c(=O)c3sccc3n(Cc3ccccc3)c2=O)CC1 (stereo unspecified)	none
CCOC(=O)c1cnc(-n2nc(C)cc2C)nc1NC1CCCC1	D1 agonist 48
COc1ccc(CCNC(=O)Cc2c(C)c3cc4c(C)coc4cc3oc2=O)cc1OC	none
Cn1c(SCC(=O)N2c3ccccc3Sc3ccccc32)nc2ccccc21	none
Cc1ccc(CNC(=O)c2cccn2-c2nnc(N3CCCCC3)s2)cc1	none
COc1ccccc1C(=O)Nc1cccc(C(=O)OCc2cc(=O)n3cc(C)sc3n2)c1	D1 antag -31.0
COc1cccc(N2CC34C=CC(O3)C(C(=O)O)C4C2=O)c1 (stereo unspecified)	D1 antag -42
CC(Oc1ccc(C#N)cc1)C(=O)Nc1ccc(-n2cnnn2)cc1 (stereo unspecified)	D1 agonist 55
O=C(COC(=O)CSc1ccc([N+](=O)[O-])cc1)NCCc1ccccc1	D1 antag -34
CCC(=O)Nc1ccc2c(c1)Cc1cc(NC(=O)CC)ccc1-2	none
O=C(NNc1c([N+](=O)[O-])cc(C(F)(F)F)cc1[N+](=O)[O-])c1ccco1	D1 antag -36
Cc1ccccc1C(=O)N1CCN(CCc2ccccn2)CC1	none
N#Cc1c(-c2ccccc2)cc(-c2ccc(O)cc2)nc1N	D1 antag -41.8
Cc1cc(C)cc(-n2nnc(-c3nc(-c4ccccc4F)no3)c2C)c1	none
COc1ccc(-c2ccc3c(N)c(C(=O)NC(C)C)sc3n2)cc1OC	none
Nc1c(C(=O)NCCN2CCOCC2)c2nc3ccccc3nc2n1-c1cccc(F)c1	D1 antag -48
Cc1ccc(C(=O)OCc2cc3ccccc3[nH]c2=O)cc1	TRHR PAM 38
C=CCn1c(SCC(=O)c2c(N)n(CCC)c(=O)n(C)c2=O)nnc1-c1ccncc1	D1 antag -32
Cc1cc(C)n(S(=O)(=O)c2ccccc2[N+](=O)[O-])n1	D1 antag -55.7
Cc1cccc2c(=O)cc(CSc3ccccc3NC(=O)c3cccc(F)c3)[nH]c12	none
CC(C)(C)C(=O)NC1CC2CCCC(C1)N2C(=O)Nc1ccccc1Cl (stereo unspecified)	none
COC(=O)c1ccc(Cl)cc1NC(=O)N1CC=C(c2c[nH]c3ccccc23)CC1	none
CCCOc1ccc(CCc2n[nH]c(=S)n2Cc2ccccc2)cc1	D1 antag -43.3
Cc1cc(C)cc(NC(=O)N2CCN3CCCCC3C2)c1 (stereo unspecified)	none
CC(C)(C)C(=O)NC1(C(F)(F)F)C(=O)Nc2c1c(=O)[nH]c(=O)n2-c1ccccc1 (stereo unspecified)	none
COc1ccc(C(=O)n2nc(-c3ccccc3)nc2N)cc1OC	D1 antag -34
Cc1cccc(N(CC(=O)NCCSCc2ccccc2)S(=O)(=O)c2ccccc2)c1C	D1 agonist 30.2
CCCSc1ncc(Cl)c(C(=O)N(Cc2ccc(N(C)C)cc2)C2CCS(=O)(=O)C2)n1 (stereo unspecified)	none
COc1ccc(/C=C2\SC(=S)N(C(C)C(=O)NC3C=CS(=O)(=O)C3)C2=O)cc1 (stereo unspecified)	none
COc1cc(OC)cc(N2C(=O)N(Cc3ccc(C(C)(C)C)cc3)c3ccccc3S2(=O)=O)c1	none
COc1ccc(C(=O)Nc2nc3ccc(S(C)(=O)=O)cc3s2)cc1	D1 antag -39
CN(C)CCN(Cc1ccco1)C(=O)c1oc2ccccc2c1NC(=O)c1cccc(F)c1	D1 agonist 66.2
CCCCN(C)C(=O)c1ccc2c(=O)n3nc(Nc4cc(C)ccc4C)sc3nc2c1	D1 antag -67.9
CCN(Cc1ccncc1)C(=O)c1cc(COc2ccc(C)c(C)c2)on1	none
O=S(=O)(c1ccc(NC(=S)NCCc2ccccc2)cc1)N1CCOCC1	none

Source: PubChem (National Center for Advancing Translational Sciences (NCATS))
